KinaseGlo FLuc – Kinase-Glo luciferase inhibition (counter-screen) | Kinase-Glo luciferase, ATP luminescence, 8 min | Q27757 | Potency, µM (doses to about 38.3 µM), without a hit: top-dose activity change, negative = inhibition, actives largely listed as inhibitors | AID 1379 | actives 0.28% (n = 200,000); further: on the % scale 0 is the no-effect control and ±100 the full control effect; nearly all actives have a fitted effect of over 60% in size
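Recombinant Kinase-Glo luciferase, 10 uM ATP (linear range), luciferin; imidazole pH 7.2 / KCl / MgCl2 / Tween / BSA buffer; 8 min RT; luminescence.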
NPC1 promoter act – activates the NPC1 promoter | Huh7 NPC1 promoter luciferase reporter, 24 h | Potency, µM (doses to about 9.22 µM), for inactives: at the top dose activation, hits mostly activators | actives 2.4% (n = 320,000) | AID 485313; further: % of control where 0% means no effect; nearly all actives have a fitted effect of over 60% in size
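Luciferase expression driven by the NPC1 promoter was measured in stably transfected Huh7 cells after a 24 h compound incubation, using a luciferase reagent and a luminescence read.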
ELG1 genotox – genotoxicity induction in ELG1-luciferase HEK293T cells. HEK293T ELG1-luciferase reporter, luminescence, 16 h. Potency, µM (top dose mostly 46 µM), for the others: at the highest dose activity change, positive = activation, usual class: activators. actives 1.3% (n = 330,000); further: % of control where 0% means no effect; nearly all actives have a fitted effect of over 60% in size
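Screening used a luciferase reporter fused to human ELG1 in HEK293T cells. Luminescence was read on a CCD plate imager after 16 hr exposure and 30 min ONE-Glo incubation.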
FLuc modulator – inhibits or activates purified firefly luciferase, miR-21 counter-screen; purified FLuc, Km substrates, luminescence inhibition; Potency, µM (doses to about 57.5 µM), for inactives: top-dose activity change, negative = inhibition, most hits filed as inhibitors; actives 6.9% (n = 360,000); AID 588342;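 further: plate controls were vehicle for no effect and reference inhibitor for full effect; nearly all actives have a fitted effect of over 55% in size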
Target sequence (P08659 whole entry, looked up): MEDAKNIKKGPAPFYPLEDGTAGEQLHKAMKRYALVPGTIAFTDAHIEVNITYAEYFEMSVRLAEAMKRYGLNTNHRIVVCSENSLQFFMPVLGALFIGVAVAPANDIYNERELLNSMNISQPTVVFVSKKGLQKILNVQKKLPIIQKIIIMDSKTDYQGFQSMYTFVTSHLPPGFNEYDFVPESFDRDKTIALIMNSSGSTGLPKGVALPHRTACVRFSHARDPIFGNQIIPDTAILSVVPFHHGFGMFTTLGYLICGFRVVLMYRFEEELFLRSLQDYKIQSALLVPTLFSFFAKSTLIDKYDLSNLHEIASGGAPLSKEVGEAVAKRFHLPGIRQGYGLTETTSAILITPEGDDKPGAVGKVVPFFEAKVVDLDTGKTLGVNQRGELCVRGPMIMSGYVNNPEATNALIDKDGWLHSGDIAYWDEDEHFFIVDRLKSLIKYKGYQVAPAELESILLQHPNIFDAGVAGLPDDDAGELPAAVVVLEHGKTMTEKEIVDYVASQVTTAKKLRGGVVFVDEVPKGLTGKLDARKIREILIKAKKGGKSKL
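Purified P. pyralis luciferase, 10 nM final, with Km-level 10 uM D-luciferin and 10 uM ATP in 50 mM Tris acetate pH 7.5, 10 mM Mg acetate, 0.01% Tween-20, 0.05% BSA; 6-point qHTS titration about 60 µM downward; luminescence read.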
SMN2 splice up – increases expression of the SMN2 splice variant; AID 1458; Potency, µM (titrated, usually from 46.1 µM), inactives show top-dose activity change, positive = activation, actives largely listed as activators; actives 2.8% (n = 210,000); HEK293 SMN2-luciferase splicing reporter, luminescence, 30-36 h; further: % of control where 0% means no effect; nearly all actives have a fitted effect of over 55% in size
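HEK293 cells carry an SMN2 […]–luciferase reporter in which exon 7 inclusion puts luciferase in frame. Cells were plated 10-12 h before compound addition, then incubated 30-36 h at 37C. ONE-Glo luminescence was read; sodium butyrate at 4.5 mM final served as control.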
Rab9 prom act – activates the Rab9 promoter; actives 2.8% (n = 320,000); AID 485297; Huh7 Rab9 promoter-luciferase reporter, luminescence, 24 h; Potency, µM (doses to about 9.22 µM), for the others: at the highest dose activation, negative = inhibition, hits mostly activators; further: % of control where 0% means no effect; nearly all actives have a fitted effect of over 60% in size
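Stable Rab9-luc Huh7, 1500 cells/well, 2 h settle; cmpd in DMSO, 24 h, 37 °C/5% CO2; luciferase reagent 10 min RT; luminescence.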
Starred values were filed as active, the others as inactive; u = inconclusive; x = not tested or not shown; [ ] = remark or other dose. This is a sample that favours compounds with a hit; in the whole collection about 7.5% have one here. The call rests on the fitted dose curve; in most records, active means well fitted curve in the direction sought with a large enough effect; inconclusive means small, poorly fitted or top-dose-only effect, or another doubt; inactive means no such curve, though single readings can be large; an effect the other way counts as inactive or inconclusive. Potency means the concentration at half of the fitted maximal effect.

SMILES | KinaseGlo FLuc | NPC1 promoter act | ELG1 genotox | FLuc modulator | SMN2 splice up | Rab9 prom act
COc1cc(/C=N\NC(=O)c2sc(N)nc2C)cc(OC)c1OC | 2% | 0% | 7% | 15µM* | 10% | 12%
COc1ccc(NC(=O)CN2C(=O)NC(C)(c3ccccc3)C2=O)cc1Cl (configuration not stated) | x | -1% | 2% | 21µM* | x | -3%
COc1ccc(CCNC(=O)C2(c3cccs3)CCOCC2)cc1 | x | x | x | -7% | x | x
CCOC(=O)c1cnc2c(ccc3ccccc32)c1N | x | 1.6µM* | 8.2µM* | u | x | 1.1µM*
O=C(Nc1cccc(NC(=O)c2ccccc2Cl)c1)c1ccc(F)cc1 | x | 2% | -1% | u | x | -2%
COc1ccc(-c2coc3cc(OC)cc(O)c3c2=O)cc1 | -8% | 0.63µM* | u | 1.5µM* | 13µM* | 1µM*
C(=N\Nc1ncnc2ccccc12)/c1ccccc1 | -7% | 29% | u | 3µM* | 16µM* | 2.8µM*
COc1ccc(NC(=O)C2CCCN2S(=O)(=O)c2ccc3c(c2)CC(C)N3C(C)=O)cc1OC (configuration not stated) | x | -2% | 0%[9.26 µM] | -1% | x | 0%
Oc1ccc(-c2nccc(-c3ccccn3)n2)cc1 | x | u | u | 17µM* | x | u
COc1ccc(/C=C2\CCc3ccccc3C2=O)cc1Cn1cccn1 | -2% | 1% | u | 5.4µM* | -12% | 2%
Cc1ccc(C(=O)Nc2ccc3nc(C)sc3c2)s1 | -5% | 2.2µM* | u | 6.7µM* | 13µM* | 1.8µM*
O=C(Nc1ccc(NC(=O)c2cc3ccccc3o2)cc1)c1ccco1 | x | 13% | 6% | -15% | x | 20%
CCc1ccc(N2CCn3c2nc2c3c(=O)n(Cc3ccc(F)cc3)c(=O)n2C)cc1 | x | x | x | 9.5µM* | x | x
COc1ccc2oc(=O)c(C(=O)Nc3cccc(C)c3)cc2c1 | -1% | 4µM* | 8.2µM* | 3µM* | x | 1.6µM*
COCCCNC(=O)Cn1nnc(-c2ccc(NC(=O)c3ccccc3F)cc2)n1 | -1% | 26% | 14% | 13µM* | u | 27%
Cc1c([N+](=O)[O-])c(C(=O)Nc2ccc3c(c2)OCCO3)nn1C | 13µM* | u | 12µM* | u | 13µM* | u
O=C(CSc1nc2c(oc3ccccc32)c(=O)n1Cc1ccco1)Nc1ccccc1Cl | x | x | x | 2% | -3% | x
Cc1cc(/C=C2\SC(=S)NC2=O)c(C)n1-c1cccc(O)c1 | x | 2.5µM* | u | 1.1µM* | x | 1.6µM*
COc1ccc(CCN2C(=NC(=O)CC(C)C)SC3CS(=O)(=O)CC32)cc1 (configuration not stated) | -4% | -2% | -5% | 3% | 17% | 2%
C=CCc1ccc(OCCOCCN(C)C)c(OC)c1 | 15% | -2% | -4% | 1% | 4% | 1%
CSc1ccccc1C(=O)N1CCN(c2ncccn2)CC1 | 2% | -6% | 0% | 0% | 5% | -3%
COC(=O)c1c(NC(=O)c2ccc(C)o2)sc2c1CCCCC2 | -2% | 3.5µM* | 10µM* | 12µM* | 14µM* | 3.5µM*
CS(=O)(=O)c1ccc(S(=O)CC(=O)Oc2ccc(Cl)cc2)c([N+](=O)[O-])c1 (configuration not stated) | 0% | -27% | u | -12% | 22% | -43%
Cc1ccc(C)n1-n1c(C)nc2sc(-c3ccccc3)cc2c1=O | -1% | u | u | 17µM* | -16% | u
COc1ccc2[nH]c(-c3ccc(C)cc3)cc(=O)c2c1 | -20% | u | 2.9µM* | 1.5µM* | 1.3µM* | 2.5µM*
SMILES | KinaseGlo FLuc | NPC1 promoter act | ELG1 genotox | FLuc modulator | SMN2 splice up | Rab9 prom act
Clc1ccc(C2=Nn3c(nnc3-c3n[nH]c4c3CCC4)SC2)cc1Cl | 2% | -9% | u | 0% | 10µM* | -5%
CN(CC(=O)Nc1cccc(F)c1)C(=O)CCc1nc2ccccc2c(=O)[nH]1 | x | -3% | 0% | 3% | x | 1%
c1ccc(Nc2nc3ccccc3[nH]2)nc1 | -6% | u | u | 24µM* | u | 3.5µM*
Cc1ccn2c(C(=O)N/N=C/c3ccc(CNC(=O)C(=O)Nc4ccc(C)c(C)c4)o3)c(C)nc2c1 | 1% | 1% | 0% | 6.7µM* | 28% | -1%
O=C(Nc1nc(-c2cccs2)cs1)c1ccco1 | -5% | 4µM* | 10µM* | 8.5µM* | 13µM* | 3.2µM*
CCOC(=O)C1=C(O)/C(=C/c2ccc(CNC(=O)C(=O)Nc3ccc(C)cc3)o2)N=C1C | 13% | 8% | u | 7.6µM* | -12% | 11%
Cn1nc(C(=O)NCCc2ccc(S(N)(=O)=O)cc2)c2ccccc2c1=O | x | 2% | 11% | 4% | x | -6%
O=C(COC(=O)c1cccs1)NC1CCCC1 | x | -3% | 7% | u | x | -4%
CCOc1ccc(C(=O)COC(=O)c2cc(=O)[nH]c3ccccc23)cc1 | x | -1% | 1% | 1.3µM* | x | 2%
Cc1ccc(S(=O)(=O)O[C@@H]2[C@H]([C@@H]3COC(C)(C)O3)O[C@H]3OC(C)(C)O[C@@H]32)cc1 | -1%[7.66 µM] | x | x | x | 2%[9.22 µM] | x
COc1ccc(OC)c2sc(N3CCc4ccccc4C3)nc12 | 1% | -1% | 7% | 12µM* | 3% | 24%
Cc1ccccc1OCc1nnc(SCC(=O)Nc2ccc(N3CCOCC3)c(Cl)c2)n1C | -1% | 4% | -1% | 19µM* | -1% | -2%
Cc1nn(-c2ccccc2)c2c1C(c1ccc(F)cc1F)C(C#N)=C(N)O2 (configuration not stated) | 1% | 1% | -3% | -2% | 20% | -1%
Cc1ccc(NC(=O)CN2CCCCCC2)cc1Br | -4% | 7% | 4% | -9% | -18% | 1%
CN(C)c1ccc(/C=N\NC(=O)c2cccc3cc[nH]c23)cc1 | x | 22% | u | 12µM* | x | u
CCOc1cc2sc(N3CCC(C(=O)Nc4ccc(C)cc4)CC3)nc2cc1Br | x | x | x | -9% | 16µM* | x
COc1ccccc1N1CCN(/N=C/C=C/c2ccccc2[N+](=O)[O-])CC1 | x | 4% | -3% | u | x | 22%
O=C(NCC1CCCO1)c1nn2cccnc2c1Cl (configuration not stated) | -2% | 13% | u | -15% | 22µM* | 22%
Fc1ccc(/C=N/c2c(-c3ccc(F)cc3)nc3n2CCS3)cc1 | -3% | 0% | 2% | 1% | 7% | -7%
O=C(N/N=C1/CC2CCC1C2)c1cc2ccccc2cc1O (configuration not stated) | x | 16% | -3% | 15µM* | x | 4%
CC(=O)Cc1nsc(NC(=O)c2ccc(-c3ccc(F)cc3)o2)n1 | 0% | -2% | 1% | 6µM* | 2% | 16%
Nn1c(SCC(=O)Nc2ccc(Oc3ccccc3)cc2)nnc1C1CC1 | -2% | -1% | -7% | u | -14% | 8%
COc1ccc2c(c1)CCc1c-2n[nH]c1C(=O)NCCC(C)C | x | 1µM* | 2.6µM* | 1.3µM* | x | 0.79µM*

Assay outcomes (PubChem)
